Laboratory results published in the supplement of paper PMC7184167.
Counter-ions that a name gives are not always drawn.

System: replication-induced senescent mouse newborn dermal fibroblasts (NBF)
Experiment: relative cell viability of senescent cells (fraction); higher = less killing of senescent cells
Settings: 1 µM; 3 days
Protocol: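 Replication-induced senescent newborn mouse skin fibroblasts (NBFs) in 24-well plates were treated with a Selleck FDA-approved drug library at 1 µM for 3 days.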

Compound | relative cell viability
CN1C(C(=O)Nc2ccccn2)=C(O)c2ccccc2S1(=O)=O [Piroxicam] | 0.562
Cc1ccc(NC(=O)c2ccc(CN3CCN(C)CC3)cc2)cc1Nc1nccc(-c2cccnc2)n1 [Imatinib (STI571)] | 1.12
Cc1nc2n(c(=O)c1CCN1CCC(c3noc4cc(F)ccc34)CC1)CCCC2O (stereo not drawn) [Paliperidone] | 1.04
CC1COc2c(N3CCN(C)CC3)c(F)cc3c(=O)c(C(=O)O)cn1c23 (stereo not drawn) [Ofloxacin] | 1
CC(=O)O[C@H]1C(=O)[C@@]2(C)[C@H]([C@H](OC(=O)c3ccccc3)[C@]3(O)C[C@H](OC(=O)[C@H](O)[C@@H](NC(=O)c4ccccc4)c4ccccc4)C(C)=C1C3(C)C)[C@]1(OC(C)=O)CO[C@@H]1C[C@@H]2O [Paclitaxel] | 0.398
Cn1c(=O)c2[nH]cnc2n(C)c1=O [Aminophylline] | 0.98
CCOc1cc(CC(=O)N[C@@H](CC(C)C)c2ccccc2N2CCCCC2)ccc1C(=O)O [Repaglinide] | 0.978
O=c1[nH]c(=O)n([C@H]2C[C@H](O)[C@@H](CO)O2)cc1I [Idoxuridine] | 0.949
CCC(C)(C)c1ccc(CC(C)CN2C[C@@H](C)O[C@@H](C)C2)cc1 (stereo partly drawn) [Amorolfine HCl] | 1.09
CN(C/C=C/C#CC(C)(C)C)Cc1cccc2ccccc12 [Terbinafine] | 0.403
c1ccc2c(CC3=NCCN3)cccc2c1 [Naphazoline HCl] | 0.868
CC(=O)OCC(=O)NCCCOc1cccc(CN2CCCCC2)c1 [Roxatidine Acetate HCl] | 0.897
OC(CNCC(O)C1CCc2cc(F)ccc2O1)C1CCc2cc(F)ccc2O1 (stereo not drawn) [Nebivolol] | 0.256
CN1CCC[C@@H]1CCO[C@](C)(c1ccccc1)c1ccc(Cl)cc1 [Clemastine Fumarate] | 1.07
COc1cc(Nc2ncc3c(n2)-c2ccc(Cl)cc2C(c2c(F)cccc2OC)=NC3)ccc1C(=O)O [Alisertib (MLN8237)] | 0.0819
NC(=O)C1CCCc2c1[nH]c1ccc(Cl)cc21 (stereo not drawn) [Selisistat (EX 527)] | 0.498
CNC(=O)c1cc(Oc2ccc(NC(=O)Nc3ccc(Cl)c(C(F)(F)F)c3)c(F)c2)ccn1 [Regorafenib (BAY 73-4506)] | 0.958

Compound | relative cell viability
CC(C)(C)c1cc(C(C)(C)C)c(NC(=O)c2c[nH]c3ccccc3c2=O)cc1O [Ivacaftor (VX-770)] | 0.533
COc1ccccc1OCCNCC(O)COc1cccc2[nH]c3ccccc3c12 (stereo not drawn) [Carvedilol] | 1.14
Nc1cccc2c1CN(C1CCC(=O)NC1=O)C2=O (stereo not drawn) [Lenalidomide (CC-5013)] | 1.04
O=C(/C=C/c1cccc(S(=O)(=O)Nc2ccccc2)c1)NO [Belinostat (PXD101)] | 0.941
COc1ccc(Cl)cc1C(=O)NCCc1ccc(S(=O)(=O)NC(=O)NC2CCCCC2)cc1 [Glyburide (Glibenclamide)] | 1.02
NC(=O)c1ccc(I)c([N+](=O)[O-])c1 [Iniparib (BSI-201)] | 0.209
CC(C)(C)NC(=O)[C@H]1CC[C@H]2[C@@H]3CC[C@H]4NC(=O)C=C[C@]4(C)[C@H]3CC[C@]12C [Finasteride] | 0.942
CN(CCOc1ccc(NS(C)(=O)=O)cc1)CCc1ccc(NS(C)(=O)=O)cc1 [Dofetilide] | 1.02
CCn1cc(C(=O)O)c(=O)c2cc(F)c(N3CCNCC3)nc21 [Enoxacin] | 1.05
CS(=O)(=O)c1ccc(C(=O)Nc2ccc(Cl)c(-c3ccccn3)c2)c(Cl)c1 [Vismodegib (GDC-0449)] | 0.521
CCOC(=O)[C@H](CCc1ccccc1)N[C@@H](C)C(=O)N1[C@H](C(=O)O)C[C@@H]2CCC[C@@H]21 [Ramipril] | 0.96
COc1cc(/C=C/C(=O)CC(=O)/C=C/c2ccc(O)c(OC)c2)ccc1O [Curcumin] | 0.768
CC(=O)O[C@H]1C[C@@H]2CC[C@@H]3[C@H](CC[C@@]4(C)[C@H]3C[C@H]([N+]3(C)CCCCC3)[C@@H]4OC(C)=O)[C@@]2(C)C[C@@H]1N1CCCCC1 [Vecuronium Bromide] | 1.08
Nc1ncnc2c1ncn2[C@@H]1O[C@H](CO)[C@@H](O)[C@@H]1O [Vidarabine] | 0.744
CN(C)CCC(c1ccc(Cl)cc1)c1ccccn1 (stereo not drawn) [Chlorpheniramine Maleate] | 0.208
CCC[S+]([O-])c1ccc2[nH]c(NC(=O)OC)nc2c1 (stereo not drawn) [Albendazole Oxide] | 0.993
